Here are results for 37 compounds from PubChem BioAssay AID449768 (Vanderbilt High Throughput Screening Facility, 2010).

Screen size: about 110,000 compounds; about 1,400 (1.3%) were called active.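 Rule for the calls: active = Z score or B-score, a plate-position-corrected score, falls beyond the plate's 99.7% confidence bounds, in either direction; inactive = both scores lie inside the 99.7% bounds.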 The full list was thinned out, with actives kept by preference.

Sodium-dependent dopamine transporter (Homo sapiens), sequence (Q01959 whole entry, looked up): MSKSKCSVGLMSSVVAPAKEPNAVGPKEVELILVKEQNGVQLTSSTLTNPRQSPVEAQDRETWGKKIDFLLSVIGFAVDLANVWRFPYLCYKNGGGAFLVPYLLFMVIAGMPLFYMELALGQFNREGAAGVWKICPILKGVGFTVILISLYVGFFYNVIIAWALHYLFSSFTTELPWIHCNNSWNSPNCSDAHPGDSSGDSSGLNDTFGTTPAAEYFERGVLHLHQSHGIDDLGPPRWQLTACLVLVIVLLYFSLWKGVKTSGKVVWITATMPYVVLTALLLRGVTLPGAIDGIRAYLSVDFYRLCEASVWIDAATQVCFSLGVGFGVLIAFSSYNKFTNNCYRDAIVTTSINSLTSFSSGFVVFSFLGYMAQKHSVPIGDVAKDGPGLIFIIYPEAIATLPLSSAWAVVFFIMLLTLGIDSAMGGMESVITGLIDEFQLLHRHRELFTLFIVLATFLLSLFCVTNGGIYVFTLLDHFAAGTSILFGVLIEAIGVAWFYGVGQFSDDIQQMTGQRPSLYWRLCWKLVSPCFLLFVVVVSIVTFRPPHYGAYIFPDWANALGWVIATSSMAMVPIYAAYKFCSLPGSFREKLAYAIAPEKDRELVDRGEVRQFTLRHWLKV

This assay has as its target Sodium-dependent dopamine transporter (Homo sapiens) (UniProt Q01959). In words: changed hDAT dopamine uptake under cocaine IC80, either direction, primary screen, cocaine antagonist project, cell-based, LLC-PK1 hDAT, [14C]-dopamine uptake, MLSMR (AID 449768).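 Note: scored against the spread of the other compound wells on the same plate.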 Conditions: LLC-PK1 hDAT cells, [14C]-dopamine uptake with cocaine IC80; at 10 µM; actives deviate in either direction.
As to `Cc1ccc(Cn2c(NC(=O)c3ccco3)nc3ccccc32)cc1`, the B-score was -0.191 (inactive).

Take `COc1ccc(CN2CC[C@H]3C=CC[C@@H](C(=O)N4CCOCC4)[C@H]3C2=O)cc1OC`: the B-score is 0.696 (inactive).

On to `Cc1c(C(=O)CN2CCOCC2)[nH]c2ccccc12`, for which the B-score is -1.19 (inactive).

On to `O=C(Nc1nc2ccc(S(=O)(=O)N3CCCC3)cc2s1)C1CCCO1` (configuration not stated), for which the B-score was 2.39 (active).

With `COC(=O)CCCC1=CC2=CC(=O)C(C)(OC(=O)c3cccs3)C(=O)C2=CN1c1cccc(C#N)c1` (configuration not stated), the B-score is -2.03 (inactive).

`C=CCSc1nnc2c(n1)-c1cccc3cccc-2c13`: the B-score is 0.0257 (inactive).

As to `Oc1c(Cl)cc(Cl)c(Cl)c1Cc1c(O)c(Cl)cc(Cl)c1Cl`, the B-score was -5.94 (active).

On to `CCC(C)[C@@H](C(=O)N1CCNCC1)n1cc(CCCCN)nn1` (some centres not stated), for which the B-score is -0.575 (inactive).

For the compound `CCOC(=O)CNC(=O)CSc1nc2cccnc2n1CC`, the B-score was -8.17 (active).

Regarding `CC(C)n1cnc2c(Nc3cccc(Cl)c3)nc(N(CCO)CCCO)nc21`, the B-score is 0.4 (inactive).

On to `COC(=O)c1c(C)cc(O)c(C)c1O`, for which the B-score is -0.00953 (inactive).

As to `O=C(Cn1cnc2c(cnn2-c2ccccc2)c1=O)NCc1ccccc1`, the B-score was -0.925 (inactive).

For the compound `Nc1nnc(SCCN2C(=O)c3ccccc3S2(=O)=O)s1`, the B-score is 2.06 (active).

As to `O=C(CCN1C(=O)c2ccccc2C1=O)NCCN1CCOCC1`, the B-score is -0.649 (inactive).

`CCO[C@H]1OC(C(=O)Nc2ccccc2)=C[C@@H](C2CC2)[C@@H]1CCCO`: the B-score was -0.987 (inactive).

Regarding `Cc1ccc(/C=N/NC(=O)c2sccc2OCc2ccc(F)cc2)cc1`, the B-score is -0.168 (inactive).

For the compound `NC(=O)CC(NC(=O)Cc1cccc2ccccc12)c1ccc(NCc2cc(F)ccc2F)c([N+](=O)[O-])c1` (configuration not stated), the B-score was 0.0495 (inactive).

`CCC1(CC)C(=O)C2=C3C1[C@H](C(=O)OC)C=C(C(=O)OC)C[C@H]3[C@H]1C(=O)N(Cc3ccccc3)C(=O)[C@H]1[C@H]2C` (some centres not stated): the B-score is 0.0892 (inactive).

With `O=C(CCNS(=O)(=O)c1ccccc1C(F)(F)F)NCc1ccc2c(c1)OCO2`, the B-score was -3.26 (active).

For `COc1ccc(C2/C=C\CN(CC(C)C)CC(=O)N2Cc2ccc(F)cc2)cc1` (configuration not stated), the B-score was -0.0164 (inactive).

Consider `NC(=O)[C@H]1CC2(CC(c3cccc(NC(=O)[C@H]4CCC(=O)N4)c3)=NO2)CN1C(=O)c1ccccc1C(=O)c1ccccc1` (some centres not stated), for which the B-score is -0.797 (inactive).

Take `O=C(Cc1cccc2ccccc12)Nc1ccc2oc(-c3ccccc3)nc2c1`: the B-score was -7.38 (active).

On to `O=C(Cn1cnc2c(nnn2Cc2ccc(F)cc2)c1=O)NCc1ccc2c(c1)OCO2`, for which the B-score is -8.17 (active).

As to `CNC(=O)c1[nH]cnc1C(=O)N[C@@H](CC(C)C)C(=O)OC(C)(C)C`, the B-score was 0.0376 (inactive).

Regarding `COc1ccc(-c2nc3c(s2)CCc2onc(-c4ccc(Br)cc4)c2-3)cc1`, the B-score is -0.269 (inactive).

For the compound `O=C(NCc1ccccc1)C1=C[C@@H](c2ccccc2)C[C@@H](OCCCCO)O1`, the B-score was 0.736 (inactive).

Take `c1ccc2[nH]c(-c3nc4ccccc4[nH]3)nc2c1`: the B-score was 0.0135 (inactive).

As to `O=C(Nc1ccon1)c1cccc(Cl)c1`, the B-score is 0.0619 (inactive).

As to `C=CC(COCc1ccccc1)N(Cc1ccccc1)S(=O)(=O)c1ccccc1Br` (configuration not stated), the B-score is -0.104 (inactive).

As to `Cc1c(NC(=O)C(C)OC(=O)c2cc3c4ccccc4n(C)c3s2)c(=O)n(-c2ccccc2)n1C` (configuration not stated), the B-score is 4.67 (active).

With `CC(C)[C@@H]1NC(=O)c2cc([N+](=O)[O-])cc(I)c2NCCC[C@@H](C(=O)NC(CC(=O)O)C(N)=O)NC(=O)[C@H](CO)NC1=O` (some centres not stated), the B-score is -0.454 (inactive).

`COc1ccc(CCNC(=O)CCCCn2c(=O)[nH]c3ccccc3c2=O)cc1OC`: the B-score is 0.579 (inactive).

With `CCOc1cc(C(=O)N2CCc3cc(OC)c(OC)cc3C2)ccc1OC(F)F`, the B-score was 0.798 (inactive).

In the case of `Cc1ccc(NC(=O)CN2CCc3ccccc3C2)cc1`, the B-score was -0.0113 (inactive).

With `Cn1cc(CCC(=O)NCc2ccc3c(c2)OCO3)c2ccccc21`, the B-score was 0.0949 (inactive).

For `CC(=O)N[C@H]1[C@H]([C@H](O)[C@H](O)CO)OC(C(=O)O)=C[C@@H]1O`, the B-score is 0.169 (inactive).

For `CCO[C@H]1OC(C(=O)N2CCN(Cc3ccccc3)CC2)=C[C@@H](c2cn(C(C)=O)c3ccccc23)[C@@H]1CCCO`, the B-score was -0.181 (inactive).
